# Results: the supplement of paper PMC6555819
# Tested on: VDR:RXRa (NR concentration 270 nM, RXRa partner concentration 90 nM)
# Assay: PBM binding z-score (relative to random genomic background probes); higher = stronger binding; sequences stand for … in GC…GCGATTGACAGCGTAGAATGAAGG
# Experimental: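 Protein-binding microarray (Agilent 4x180K custom design, double-stranded 60-nt probes: 5' GC cap, 34-nt variable region, 24-nt constant primer region; full probe sequence given). Purified or IVT nuclear receptor:RXRα heterodimers (3:1 NR:RXRα, mostly 270:90 nM) or homodimers were incubated for 1 h in PBS with 2% milk and no ligand, then detected with Alexa488 antibodies. Fluorescence from o1-orientation probes (~5 replicates averaged) was converted to z-scores against 500 random hg19 background probes. Variable regions are seed direct-repeat (DR0–DR5) sites, all their single-nucleotide variants and half-site ablations.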
row,Sequence,PBM binding z-score
1,CCGACTGGGGCAAAGGTTACCAGACTCAGTACGA,1.64
2,ACAGACAGGTGATGAAGGCAACTCAGGCTATCAT,-0.257
3,CGTGCAAGGTCAGCAGGTCAGTGAAAGCGACGTG,4.25
4,CCTATTAGTTGACCATAAGGGCAACCTAAGCTCG,0.839
5,ACTAGCAGGCCAAGTTTGGGTCATTCAAACAAAG,1.07
6,CAGCCTAGGTCAGGGCCATTATAGGAGGAACGTT,0.399
7,TCTAGCAGGCGAGAGGGTCACTCAAGAGGTACGG,1.49
8,CCTTACGGGTCACTCCAGGTAATAGCATCGGAGT,3.08
9,TGTTGTAGATCAATAGAGGTTAAGAAAGTGCGCT,1.92
10,ATCTCTAGGTAAAGTTCAGTTAAAGATCGATAGA,1.82
11,ACTAGTTGGTCAGCTGACGTCACACACAATTCGG,0.0123
12,AGATTGAGGTTATACGTAGATCAGGGAAGAAAGT,1.23
13,ATATGCAGGTTAGCTGGGGTCATTCAGACTAGGC,6.21
14,TAGCCTAGGTCAGGCGGGCCAGTATAGTGTCGGC,0.804
15,CCGACTGGGGCATACGGTTACCATAAGCCAGCCC,-0.577
16,GCTTACGGGTCAAAGGTTATAGCGTGAATAGAAT,5.55
17,GATACAGGGTCAGCTAGAGGCCAGAGTCTGGAAA,3.26
18,TCTCCTAGGTCAACGATGGTCAGCTAATCTGCTA,2.39
19,ACTAGTTGGTCAACTGAGGTCACACACAATTCGG,5.33
20,ATCTCGAGGTAAGACTCAGTTCAGTGAAGAACGC,0.704

row,Sequence,PBM binding z-score
1,ACAGACGGGTGAGTGAAGGTAACTCAGCTGGACG,-0.422
2,GCTGCTAGGTCAATTGATGGTCAGCTAAAGCTCG,0.815
3,ATACCAAGGTGATCGTAAGGTCGTTGATACTAAC,2.74
4,CCTACTGGGCCAAACGTCATTGATTCCAATGCTC,-0.204
5,ACTAGCAGGCCAAGTTTGGGTCACACAAACAAAG,0.933
6,CCGACTGGGGCATAAGGGTACCATAAGCCAGCCC,-0.316
7,TAGCCTAGGTCATGCGGGCCAGTTTAGTGTCGGC,2.97
8,ATCTCTAGGTAGAGATAGTTCAGTGAATGCAAAT,0.159
9,CCTAGCAGGCCAGTCTGGGTCACTCAAGGCTTGA,0.512
10,ATCTCTAGGTAAAGTTAAGTGAAAGATCGATAGA,0.476
11,CAGCCTAGGTCATGGCCAGTATAGGAGGAACGTT,1.84
12,TCTTGTAGATCAAACAGGTTAAGAAAGCCTGAGT,0.979
13,GCGCGGAGGACAAGGTCAGAGCTTTGTCCGTAGA,1.4
14,GCTTGTATATCAAGGTTAAGAAAGACTAAGCTAA,0.325
15,CGTCCAAGGTCATAGGAGGTCAGTGAAGACAGAT,6.46
16,ACAGACAGATGAGTGAAGGTAACTCAGCTGGACG,-0.157
17,GCATAAAGGTAATACAAGGTGAAAGTCCGATTGT,1.05
18,CCTAGTTGGTCAGGAGGTCACACTCCGGATATGA,3.82
19,TAGCCTAGGTCATTGGGCCAGTATGGTACGCATC,2
20,CGAACTAGGTAAGAACAGGACAGTGAAGGATGAT,-0.253
